According to PubChem BioAssay (EPA / NIEHS):
The source made the active and inactive calls. How the source made its calls: active means hit-call score of the fitted dose curve at least 0.9, where 1 is the maximum; inactive means score below 0.9.

test: CCTE_Harrill_HTTr_Apoptosis_MCF7: CCTE's 6-hour Apoptosis Assessment for the High-Throughput Transcriptomics (HTTr) Platform, in MCF-7 cells cultured in DMEM + 10% fetal bovine serum, Harrill Lab (AID 2284011)
Outline: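 MCF-7 cells in DMEM + 10% FBS exposed 6 h to chemicals over an eight-point dilution series. Caspase-3/7 activation imaged by high-content CellEvent Green staining; fitted bidirectionally versus DMSO.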

outcome, inactive:
O=c1c(O)c(-c2ccc(O)cc2)oc2cc(O)cc(O)c12
CC1(C)COCN1
c1ccc2[nH]cnc2c1
Clc1ccc(C(c2ccccc2Cl)C(Cl)Cl)cc1 (configuration not stated)
C=C(C)[C@H]1CC=C(C)C(=O)C1
[O-]n1ccccc1=S.[O-]n1ccccc1=S.[Zn+2]
CCCC(=O)OCCc1ccccc1
CC(C)(C)C1=CC(=O)C(C(C)(C)C)=CC1=O
O=C(O)c1ccc(O)cc1
CC(=O)Nc1ccc(C(=O)CCl)cc1
CCC(C)=O
CCCCCCOC(=O)CCC
CC(O)C1CCCCC1 (configuration not stated)
O=C1c2ccccc2C(=O)c2c(O)ccc(O)c21
C=C1CC[C@H](O)C/C1=C/C=C1\CCC[C@]2(C)[C@@H]([C@H](C)/C=C/[C@H](C)C(C)C)CC[C@@H]12
C1=CC2C3C=CC(C3)C2C1 (configuration not stated)
CC1(C)O[C@@H]2[C@@H](CO[C@@]3(COS(N)(=O)=O)OC(C)(C)O[C@@H]23)O1
CS(=O)(=O)c1ccc(C2=C(c3ccccc3)C(=O)OC2)cc1
Cc1ccc(S(N)(=O)=O)cc1
COc1cc([C@@H]2c3cc4c(cc3[C@@H](O[C@@H]3O[C@@H]5CO[C@@H](C)O[C@H]5[C@H](O)[C@H]3O)[C@H]3COC(=O)[C@H]23)OCO4)cc(OC)c1O
Cc1ccc(N)c(S(=O)(=O)O)c1

AC50, active:
CN(C)CCOc1ccc(/C(=C(/CCCl)c2ccccc2)c2ccccc2)cc1 50 µM
